The target in test [1] is Cell division control protein 42 homolog (Homo sapiens) (UniProt P60953). Kind of test: inhibition of fluorescent GTP binding to constitutively active Cdc42 – biochemical, multiplex bead flow cytometry, Bodipy-FL-GTP, dose response (AID 1333;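 active means fitted half-maximal concentration within the tested dose range, moderate curve steepness, a statistically real signal drop, and little compound fluorescence or tag-binding interference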).
The target is the same in test [2]. Description: inhibition of fluorescent GTP binding to wildtype Cdc42 – biochemical, multiplex bead flow cytometry, Bodipy-FL-GTP, dose response (AID 1334;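 active means fitted half-maximal concentration within the tested range, moderate curve steepness, significant signal drop, and little compound fluorescence or bead-linkage interference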). To be noted: bead-based flow cytometry, Bodipy-FL-GTP binding to GST-Cdc42; at 100 µM (top of the series) unless noted. In general terms: A flow cytometer gives signals particle by particle.
For test [3], the target named is GTPase HRas (Homo sapiens) (UniProt P01112). Description: Ras wt fluorescent GTP loading blockade – biochemical, wildtype, multiplex bead flow cytometry, dose response (AID 1335). To be noted: bead-based flow cytometry, Bodipy-GTP binding to GST-Ras; at 100 µM (top of the series) unless noted.
Test [4] concerns Ras-related protein Rab-7a (dog), GTP binding. Description: blockers of fluorescent GTP binding to Rab7 – biochemical, wildtype, multiplex bead flow cytometry, dose response (AID 1336; call rule not given here).
For test [5], the target named is Ras-related C3 botulinum toxin substrate 1 (Homo sapiens) (UniProt P63000). Kind of test: inhibition of wildtype Rac1 nucleotide loading – biochemical, multiplex bead flow cytometry, dose response (AID 1340;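 active means dose curve with midpoint inside tested range, moderate steepness, plateau gap beyond fit error, low compound glow and bead-link interference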). The following applies: GST-Rac1 beads, Bodipy-FL-GTP binding; at 100 µM (top of the series) unless noted.
The target in test [6] is GTPase HRas (Homo sapiens) (UniProt P01112). Kind of test: blockade of GTP loading onto mutant Ras – biochemical, activated mutant, multiplex bead flow cytometry, dose response (AID 1341;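 active means dose-response curve with midpoint inside the tested range, moderate steepness, significant amplitude and little compound fluorescence or bead-attachment interference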;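 further: GST-tagged constitutively activated Ras mutant immobilized on beads and multiplexed with other GTPases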).

Structures are written as SMILES. For part of these data: Potency and affinity values are given separately. Calls of active or inactive are those of the source.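 How the source made its calls, unless noted: active means fitted half-maximal concentration within 10 nM to 100 µM, steepness 0.5 to 2, significant signal drop, low assay interference; inactive means the rest.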

GTPase HRas (Homo sapiens), sequence (P01112 whole entry, looked up): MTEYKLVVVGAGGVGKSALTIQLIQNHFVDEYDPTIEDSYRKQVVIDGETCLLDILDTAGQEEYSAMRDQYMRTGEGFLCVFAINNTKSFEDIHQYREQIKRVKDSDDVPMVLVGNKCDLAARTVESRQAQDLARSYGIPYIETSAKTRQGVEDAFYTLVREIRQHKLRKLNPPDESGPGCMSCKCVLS
Cell division control protein 42 homolog (Homo sapiens), sequence (P60953 whole entry, looked up): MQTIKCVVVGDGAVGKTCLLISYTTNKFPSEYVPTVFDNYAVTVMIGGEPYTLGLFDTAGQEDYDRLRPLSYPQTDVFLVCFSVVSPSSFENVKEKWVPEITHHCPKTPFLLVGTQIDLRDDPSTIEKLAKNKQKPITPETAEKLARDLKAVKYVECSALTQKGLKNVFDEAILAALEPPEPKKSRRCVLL

Turning to `OC(CN1CCN(Cc2ccc3c(c2)OCO3)CC1)c1c[nH]c2ccccc12` (stereo unspecified), the call in test [1], in test [4] and in test [6] was inactive. Further, the fluorescence, percent of control (lower = inhibition) in test [2] is 36.1%. The GTP binding, percent of control in test [3] is 78.7%. The GTP binding signal, raw median fluorescence (lower = inhibition) (MCF (arbitrary fluorescence units)) in test [5] was 281.
With `O=C1NC(=S)N/C1=C/c1cc([N+](=O)[O-])ccc1O`, the molecule was called inactive in test [1], in test [4] and in test [6]. Also, the fluorescence, percent of control (lower = inhibition) in test [2] was 60.7%. Further, the GTP binding, percent of control in test [3] came out at 157% [at 33.3 µM]. Besides, the GTP binding signal, raw median fluorescence (lower = inhibition) (MCF (arbitrary fluorescence units)) in test [5] was 185 [at 33.3 µM].
With `O=C(O)c1ccccc1NCc1ccc2c(c1)OCO2`, the outcome in test [1], in test [4] and in test [6] was inactive. Further, the fluorescence, percent of control (lower = inhibition) in test [2] was 69.6%. In test [3], the GTP binding, percent of control was 89.5%. The same molecule came in with a GTP binding signal, raw median fluorescence (lower = inhibition) (MCF (arbitrary fluorescence units)) in test [5] of 54.
Take `O=S1(=O)N=C(N(CCO)/N=C/C=C/c2ccccc2)c2ccccc21`: the outcome in test [1], in test [4] and in test [6] was inactive. The fluorescence, percent of control (lower = inhibition) in test [2] came out at 22.8%. The molecule further came in with a GTP binding, percent of control in test [3] of 35.3%. In test [5], the GTP binding signal, raw median fluorescence (lower = inhibition) (MCF (arbitrary fluorescence units)) came to 101.
Take `N#CC(C#N)=C(Nc1ccc(F)cc1)SCc1cccc(Br)c1`: the molecule was called inactive in test [1], in test [4] and in test [6]. For the same molecule, the fluorescence, percent of control (lower = inhibition) in test [2] is 45.8%. Moreover, in test [3], the GTP binding, percent of control was found to be 61.7%. Moreover, the GTP binding signal, raw median fluorescence (lower = inhibition) (MCF (arbitrary fluorescence units)) in test [5] worked out at 181.
In the case of `O=C(C1CCCO1)N1CCN(C(=S)Nc2ccccc2C(F)(F)F)CC1` (stereo unspecified), the call in test [1], in test [4] and in test [6] was inactive. Further, the fluorescence, percent of control (lower = inhibition) in test [2] is 53.3%. The GTP binding, percent of control in test [3] turned out to be 64.3%. The GTP binding signal, raw median fluorescence (lower = inhibition) (MCF (arbitrary fluorescence units)) in test [5] was 208.
In the case of `O=C1/C(=C/c2ccc(N3CCOCC3)o2)SC(=Nc2ccccc2)N1CCc1c[nH]c2ccccc12`, the result in test [1], in test [4] and in test [6] was inactive. The fluorescence, percent of control (lower = inhibition) in test [2] came to 104%. The molecule further returned a GTP binding, percent of control in test [3] of 114%. Besides, the GTP binding signal, raw median fluorescence (lower = inhibition) (MCF (arbitrary fluorescence units)) in test [5] came to 242.
Take `Cc1ccc(Nc2nc(-c3c(C)nc4ncccn34)cs2)cc1`: the result in test [1], in test [4] and in test [6] was inactive. Besides, the fluorescence, percent of control (lower = inhibition) in test [2] came to 29.8%. The GTP binding, percent of control in test [3] was found to be 43.7%. This molecule registered a GTP binding signal, raw median fluorescence (lower = inhibition) (MCF (arbitrary fluorescence units)) in test [5] of 103.
As to `COc1cccc(C2CC(c3ccccc3)Nc3ncnn32)c1` (stereo unspecified), the molecule was called inactive in test [1], in test [4] and in test [6]. Besides, in test [2], the fluorescence, percent of control (lower = inhibition) stood at 38.6%. The molecule also had a GTP binding, percent of control in test [3] of 80.1%. This molecule also returned a GTP binding signal, raw median fluorescence (lower = inhibition) (MCF (arbitrary fluorescence units)) in test [5] of 242.
Regarding `Cc1ccc(C)c(OCCSc2nc3ccccc3n2CC(=O)O)c1`, the call in test [1], in test [4] and in test [6] was inactive. The fluorescence, percent of control (lower = inhibition) in test [2] was determined as 59.6%. This molecule returned a GTP binding, percent of control in test [3] of 88.1%. This molecule also showed a GTP binding signal, raw median fluorescence (lower = inhibition) (MCF (arbitrary fluorescence units)) in test [5] of 29.2.
As for `COc1cccc(OCc2c(C)cccc2C)c1C(=O)O`, the outcome in test [1], in test [4] and in test [6] was inactive. Further, the fluorescence, percent of control (lower = inhibition) in test [2] turned out to be 56.5%. The same molecule gave a GTP binding, percent of control in test [3] of 209%. The same molecule registered a GTP binding signal, raw median fluorescence (lower = inhibition) (MCF (arbitrary fluorescence units)) in test [5] of 52.5.
Take `O=C(CSc1ccc2nnc(-c3cccc(F)c3)n2n1)N1CCCc2ccccc21`: the molecule was called inactive in test [1], in test [4] and in test [6]. Moreover, in test [2], the fluorescence, percent of control (lower = inhibition) stood at 37.7%. Further, the GTP binding, percent of control in test [3] was 83%. In test [5], this molecule registered a GTP binding signal, raw median fluorescence (lower = inhibition) (MCF (arbitrary fluorescence units)) of 209.
Turning to `C/C(=N\NC(=O)c1c[nH]c2ccccc12)c1ccc(C)o1`, the molecule was called inactive in test [1], in test [4] and in test [6]. For the same molecule, the fluorescence, percent of control (lower = inhibition) in test [2] was 29.9%. This molecule had a GTP binding, percent of control in test [3] of 68.2%. This molecule showed a GTP binding signal, raw median fluorescence (lower = inhibition) (MCF (arbitrary fluorescence units)) in test [5] of 150.
For `Cc1ccccc1OCCn1cc(C(=O)O)c2cccc(C)c21`, the outcome in test [1], in test [4] and in test [6] was inactive. The fluorescence, percent of control (lower = inhibition) in test [2] stood at 53.7%. Also, the GTP binding, percent of control in test [3] came to 200%. This molecule also showed a GTP binding signal, raw median fluorescence (lower = inhibition) (MCF (arbitrary fluorescence units)) in test [5] of 53.4.
`O=C(O)c1ccc(Nc2nc(-c3cccnc3)nc3ccccc23)cc1`: the call in test [1], in test [4] and in test [6] was inactive. For the same molecule, the fluorescence, percent of control (lower = inhibition) in test [2] came to 27.9%. In test [3], the GTP binding, percent of control turned out to be 66.3%. Moreover, the GTP binding signal, raw median fluorescence (lower = inhibition) (MCF (arbitrary fluorescence units)) in test [5] worked out at 142.
Regarding `CC(C)C(=O)N1CCN(c2ccccc2NC(=O)c2cccc(Cl)c2)CC1`, the result in test [1], in test [4] and in test [6] was inactive. The fluorescence, percent of control (lower = inhibition) in test [2] was 34.8%. The GTP binding, percent of control in test [3] is 82.2%. The GTP binding signal, raw median fluorescence (lower = inhibition) (MCF (arbitrary fluorescence units)) in test [5] stood at 269.

The values above are taken from PubChem BioAssay.
